Measurements taken from PubChem BioAssay AID602439 (Southern Research Specialized Biocontainment Screening …, 2012).
Results with a measured potency or affinity are listed apart. The source made the active and inactive calls. How the calls were made is not given here.

Experiment: viability of Vero 76 cells – cell-based, set 3, cytotoxicity control, dose response (AID 602439)

With `CN1CCN(Cc2nc3ccc([N+](=O)[O-])cc3c(=O)n2-c2ccccc2F)CC1` the outcome was “inactive”.
For `O=C(Cc1cccs1)Nc1nc2ccccc2s1`, the outcome was “inactive”.
In the case of `O=C(Cc1ccccc1)Nc1nc2c(s1)CCCC2`, the outcome is reported as “inactive”.
In the case of `CN(C(=O)Cc1cccs1)c1nc2c(s1)CCCC2`, the outcome is reported as “inactive”.
In the case of `O=C(Cc1cccs1)Nc1nccs1`, the outcome is reported as “inactive”.
For `O=c1c2cc([N+](=O)[O-])ccc2nc(CN2CCOCC2)n1-c1ccccc1F`, the outcome was “inactive”.
In the case of `CC(C)N1CCN(Cc2nc3ccc([N+](=O)[O-])cc3c(=O)n2-c2ccccc2F)CC1`, the outcome is reported as “inactive”.
For `CCN1CCN(Cc2nc3ccc([N+](=O)[O-])cc3c(=O)n2-c2ccccc2F)CC1`, the outcome was “inactive”.
